Results reported in PubChem BioAssay (NCI).
About 83,000 compounds went through this panel and 20% of them were active in at least one assay; those are over-represented in the sample as a whole.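 How to read the values: 0–100, growth inhibition (40 = 60% inhibited); 0, no net growth; -100 to 0, cell death (-40 = 40% of starting cells died; -100 = all dead).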 The source made the active and inactive calls. Rule for the calls: active = growth percent below 10; inactive = the rest.

What was measured:
Assay in all cases: NCI-60 one-dose screen, 48 h (100 = growth as untreated, 0 = no growth, -100 = all killed)
Details in all cases: 10 µM unless noted
[1] = tested on: NCI-H23 lung
[2] = tested on: NCI-H226 lung
[3] = tested on: NCI-H322M lung
[4] = tested on: HOP-62 NSCLC
[5] = tested on: NCI-H460 lung
[6] = tested on: HOP-92 NSCLC
[7] = tested on: A549/ATCC NSCLC
[8] = tested on: 786-0 renal
[9] = tested on: COLO 205 colon
[10] = tested on: NCI-H522 lung

Measured: growth

COP(=O)(OC)/C(=N\NS(=O)(=O)c1ccc(C)cc1)c1ccccc1
inactive: [1] 91.5% | [2] 89.2% | [3] 102% | [4] 95.5% | [5] 101% | [6] 106% | [7] 104% | [8] 94.7% | [9] 109%

COc1ccc(-c2nc(SCCC(C)C)nc(Nc3ccc(F)c(Cl)c3)c2C#N)cc1
inactive: [1] 90.2% | [2] 65.8% | [3] 63.2% | [4] 88.7% | [5] 24.1% | [6] 101% | [10] 84.5% | [8] 45.4% | [9] 70.8%

COc1cc(-c2nn(-c3cccc(NC(=O)c4cccc(C(F)(F)F)c4)c3)cc2-c2ccncc2)ccc1Cl
active: [5] 4.83% | [6] -5.59% | [7] 7.4% | [9] 7.11%
inactive: [1] 24.7% | [2] 36.2% | [3] 58.1% | [4] 22.9% | [8] 29.8%

Cc1ccc(-c2cc3nc(-c4ccccc4)nc(C(Cl)Cl)n3n2)cc1
inactive: [1] 30.3% | [2] 70.9%
active: [3] -85.9% | [4] -60.1% | [5] -48% | [6] -81.5% | [7] -58.1% | [8] -79.3% | [9] -66.1%

COc1cc2c(cc1OCCCN1CCN(CCCn3c4ccccc4c4ccccc43)CC1)N=C[C@@H]1CCCN1C2=O
active: [1] -30.6% | [2] -80.4% | [3] -65.5% | [4] -66% | [5] -96.9% | [6] -80.5% | [7] -37.5% | [8] -70.3% | [9] -98.8%

O=C(/C=C/c1c[nH]c2ccccc12)c1ccc(O)c(CN2CCN(c3ccc(F)cc3)CC2)c1
inactive: [1] 99.8% | [2] 100% | [3] 103% | [4] 95.9% | [5] 106% | [6] 95.5% | [7] 99.5% | [8] 103% | [9] 109%

COc1cc(-c2nn(-c3cccc(NC(=O)Nc4cccc(C(F)(F)F)c4)c3)cc2-c2ccncc2)ccc1Cl
inactive: [3] 21.7%
active: [1] -12.4% | [2] 4.3% | [4] -29.8% | [5] -7.91% | [6] -33.6% | [7] -14% | [8] -15% | [9] -88.9%

Cn1ccc(=O)c(S(N)(=O)=O)c1
inactive: [1] 95.6% | [2] 108% | [3] 108% | [4] 92.4% | [5] 102% | [6] 89.3% | [7] 99.7% | [8] 103% | [9] 117%

Cc1ccc(-c2csc(NC(=O)CCCCl)n2)cc1
inactive: [1] 93.1% | [2] 78.5% | [3] 87.4% | [4] 101% | [5] 103% | [6] 74.8% | [7] 90.5% | [8] 87.3% | [9] 112%

S=C1CC(=S)NC(=S)N1
inactive: [1] 103% | [2] 103% | [3] 124% | [4] 104% | [5] 102% | [6] 102% | [7] 111% | [8] 106% | [9] 100%

COc1ccc(C(=O)NC(=O)Nc2cc3c(cc2F)/C(=C/c2[nH]c(C)c(CCC(=O)O)c2C)C(=O)N3)c(F)c1
inactive: [1] 41.3% | [2] 53.3% | [3] 63.9% | [4] 25.8% | [5] 28.6% | [10] 48.6% | [7] 13.5% | [8] 39% | [9] 67.4%

O=C(CSC1CCc2ccccc21)N/N=C/c1ccccc1O (stereo not given)
inactive: [1] 55.5% | [2] 67.7% | [3] 22.6% | [4] 47.5% | [5] 30.9% | [7] 48.2% | [8] 66.6% | [9] 45.7%
active: [10] 7.47%

O=c1[nH]c(-c2ccccc2)nc(CN2CCCCC2)c1O
inactive: [1] 103% | [2] 108% | [3] 136% | [4] 112% | [5] 109% | [10] 116% | [7] 111% | [8] 102% | [9] 113%

CCCCCCN1CSC(=S)N(CCCCCC)C1
inactive: [1] 83.6% | [2] 92.3% | [3] 115% | [4] 104% | [5] 100% | [10] 101% | [7] 101% | [8] 99.4% | [9] 106%

CCOC(=O)c1ccc(NC(=O)N2CC(C)OC(C)C2)cc1 (stereo not given)
inactive: [1] 92% | [2] 98.1% | [3] 111% | [4] 91.7% | [5] 104% | [10] 94.6% | [7] 106% | [8] 98.6% | [9] 116%
